Assay results published in PubChem BioAssay.

Tested on: not listed separately
Assay: compound binding in COS7 lysate, probe aLAP1, primary screen, cell lysate, small-molecule microarray (AID 1124);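 also: lysate comes from COS7 cells expressing LAP1 and is applied at 0.3 µg/mL; score merges spot fluorescence near 667 nm with signal-to-noise over triplicate slides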
Conditions: probe aLAP1, fluorescence, higher = more signal
O=C1OCCC=C[C@H]2OC34C=CCN(CCN5CCOCC5)C(=O)[C@H]3N(CCCCCO)C(=O)[C@@H]4C12 (some centres undefined) gave a composite z-score of 1.48. For O=C1O[C@@H](c2ccccc2)[C@@H](c2ccccc2)N2[C@@H](c3ccc(OCCO)cc3)[C@]3(C(=O)Nc4ccc(C#CCCO)cc43)[C@@H](C(=O)NC[C@H](O)c3ccccc3)[C@H]12, the composite z-score was 0.822. For CN1C(=O)C2C=CC(C(O)c3ccccc3)N(N3CCCCC3)C2C1=O (centres undefined), the composite z-score was 0.676. O=C1NC(=O)C2C1C=CC(C(O)c1ccc(I)cc1)N2Nc1ccc(Cl)cc1Cl (centres undefined) gave a composite z-score of 0.943.

Tested on: Sam68 (KHDRBS1)
Assay: Sam68 small-molecule binders, primary screen, biochemical, small-molecule microarray, 635 nm fluorescence (AID 1125);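 also: score merges 667 nm channel intensity with signal to noise over triplicate slides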
Conditions: small-molecule microarray binding, higher = more signal
In the case of CN1C(=O)C2C=CC(C(O)c3ccc(F)cc3)N(N(c3ccccc3)c3ccccc3)C2C1=O (centres undefined), the composite z-score is reported as -0.0714. Cc1ccc(S[C@]2(C(=O)O)CC(=O)N(Cc3ccccc3C(F)(F)F)[C@@H]2c2ccc(CO)cc2I)cc1 gave a composite z-score of 0.406. For C[N+](C)(C)CCCC[C@@H]1NC(=O)[C@@H]2C[C@H](C(=O)NCCCCCN)[C@H](c3ccc(O)cc3)N2C1=O, the composite z-score was 1.19. For COCCOC(=O)N1C(=O)[C@@]2(c3cc(C#CCCO)ccc31)[C@H](c1ccc(O)cc1)N1[C@H](c3ccccc3)[C@H](c3ccccc3)OC(=O)[C@H]1[C@@H]2C(=O)N1CCN(c2ncccn2)CC1, the composite z-score was 1.29. Molecule O=C(CS)NCCCCCNC(=O)[C@@H]1C[C@@H]2C(=O)NCC(=O)N2[C@@H]1c1ccc(O)cc1 has a composite z-score of 0.692. In the case of O=C1C2C=CC(C(O)C=Cc3ccc([N+](=O)[O-])cc3)N(n3cnnc3)C2C(=O)N1Cc1ccccc1 (centres undefined), the composite z-score is reported as 1.19. Work on C=C(/C(=C/C[C@H](OC(=O)c1ccncc1)c1ccc(OCCO)cc1)c1cc(C(=O)OC)ccc1OC)C(C)C yielded a composite z-score of 0.516. CN(C)CCCC[C@@H]1NC(=O)[C@H]2C[C@@H](C(=O)NCCCCCN)[C@@H](c3cccc(OCCO)c3)N2C1=O showed a composite z-score of 1.19. For CCCNC(=O)[C@@H]1c2ccccc2C(=O)N(Cc2ccccc2OC)[C@H]1c1ccc(CO)cc1, the composite z-score was 1.1. With Cc1ccc(S[C@]2(C(=O)O)CC(=O)N(C(C)C)[C@@H]2c2ccc(CO)cc2)cc1 the composite z-score was 0.462. With COCCCNC(=O)[C@@]1(CCS(=O)(=O)c2ccccc2)N=C(c2ccc(OCCCO)cc2)O[C@H]1c1ccccc1N=[N+]=[N-] the composite z-score was 1.3. For C=CC[C@@]1(C(=O)N2CCCCC2)N=C(c2ccc(OCCCO)cc2)O[C@@H]1c1ccccc1CN=[N+]=[N-], the composite z-score was 1.29. With C#CCN1[C@@H](Cc2ccc(O)cc2)C(=O)O[C@H](Cc2ccccc2)[C@@H]1/C=C/C1CC1 the composite z-score was -0.329. With OCC1C=C(/C=C/c2ccccc2)CN1Cc1ccccc1Br (centres undefined) the composite z-score was 1.01. COc1ccc(C(=O)Nc2ccc(CN3C(=O)[C@]4(O[C@H](CC(=O)N5CCC[C@H]5CO)[C@@H]([Si](C)(C)c5ccc(OC)cc5)[C@@H]4C)c4ccccc43)cc2)cc1 gave a composite z-score of 1.29. CO[C@H]1O[C@H](CO)[C@@H](OC(=O)Nc2ccccc2-c2ccccc2)[C@H](OC(=O)Nc2ccccc2-c2ccccc2)[C@@H]1OC(=O)Nc1ccccc1-c1ccccc1 showed a composite z-score of 1.29. Molecule O=C1C[C@@](C(=O)NCc2ccccc2)(c2ccc([N+](=O)[O-])cc2)[C@@H](c2ccc(CO)cc2)N1CC12CC3CC(CC(C3)C1)C2 has a composite z-score of 1.31. C=C(CCCC)/C(=C/C[C@H](OC(C)=O)c1ccc(OCCO)cc1)c1cnc2ccccc2c1 showed a composite z-score of 1.31. COC(=O)[C@]1(Cc2ccccc2)N=C(c2ccc(OCCCO)cc2)O[C@@H]1c1ccccc1N=[N+]=[N-] showed a composite z-score of 0.3. COC(=O)C(CC#Cc1ccc2c(c1)[C@]1(C(=O)N2)[C@H](c2ccc(O)cc2)N2[C@H](c3ccccc3)[C@H](c3ccccc3)OC(=O)[C@H]2[C@@H]1C(=O)N1CCN(c2ncccn2)CC1)C(=O)OC showed a composite z-score of 1.28. In the case of CO[C@H]1O[C@H](CO)[C@@H](OC(=O)Nc2ccc(Br)cc2)[C@@H]2OC(=O)[C@H](Cc3cccc(Br)c3)C/C=C/C[C@@H](Cc3cccc(Br)c3)C(=O)O[C@@H]12, the composite z-score is reported as -0.975. Molecule COCCOC(=O)N1C(=O)[C@@]2(c3cc(C#CC4(O)CCCCCC4)ccc31)[C@H](c1ccccc1OCCO)N1[C@H](c3ccccc3)[C@H](c3ccccc3)OC(=O)[C@H]1[C@@H]2C(=O)N1CCc2cc(OC)c(OC)cc2C1 has a composite z-score of 1.29. Work on [N-]=[N+]=NCc1ccccc1[C@H]1OC(c2ccc(OCCCO)cc2)=N[C@@]1(Cc1ccccc1)C(=O)N1CCCCC1 yielded a composite z-score of 1.29. For COCCOC(=O)N1C(=O)[C@@]2(c3cc(C#CC4=CCCCC4)ccc31)[C@H](c1ccc(OCCO)cc1)N1[C@H](c3ccccc3)[C@H](c3ccccc3)OC(=O)[C@H]1[C@@H]2C(=O)N1CCc2cc(OC)c(OC)cc2C1, the composite z-score was 1.31. Work on COCC(=C=CC[C@H](O)c1cccc(OCCO)c1)CCO yielded a composite z-score of 0.431. With C=CC[C@]1(C(=O)NCc2ccccc2)N=C(c2ccc(OCCCO)cc2)O[C@H]1c1ccccc1CN=[N+]=[N-] the composite z-score was 1.31. In the case of C=C(CCCC)C(=O)CC[C@@H](OC(C)=O)c1ccc(CO)o1, the composite z-score is reported as 0.628. Work on COc1ccc(C(=O)Nc2cccc(CN3C(=O)[C@]4(O[C@H](CCn5cc(CCO)nn5)[C@@H]([Si](C)(C)c5ccc(OC)cc5)[C@@H]4C)c4ccccc43)c2)cc1 yielded a composite z-score of 1.1. For COC(=O)c1c(CC[C@@H](CO)NC(=O)N[C@@H](Cc2ccccc2)Cn2cc(-c3ccccn3)nn2)oc(C(=O)N2CCOCC2)c1C(=O)OC, the composite z-score was -0.23. Work on C=CCN1C(=O)[C@]2(O[C@H](CCO)[C@@H]([Si](C)(C)c3ccc(OC)cc3)[C@@H]2C)c2cc(N(C=O)c3ccccc3)ccc21 yielded a composite z-score of 0.518. [N-]=[N+]=Nc1ccccc1[C@H]1OC(c2ccc(OCCCO)cc2)=N[C@@]1(CCS(=O)(=O)c1ccccc1)C(=O)NCc1ccccc1 gave a composite z-score of 1.32. O=C1OCCC=C[C@H]2OC34C=CCN(CCN5CCOCC5)C(=O)[C@H]3N(CCCCCO)C(=O)[C@@H]4C12 (some centres undefined) gave a composite z-score of 0.913. O=C1O[C@@H](c2ccccc2)[C@@H](c2ccccc2)N2[C@@H](c3ccc(OCCO)cc3)[C@]3(C(=O)Nc4ccc(C#CCCO)cc43)[C@@H](C(=O)NC[C@H](O)c3ccccc3)[C@H]12 gave a composite z-score of 1.26. Work on CN1C(=O)C2C=CC(C(O)c3ccccc3)N(N3CCCCC3)C2C1=O (centres undefined) yielded a composite z-score of 1.02. O=C1NC(=O)C2C1C=CC(C(O)c1ccc(I)cc1)N2Nc1ccc(Cl)cc1Cl (centres undefined) gave a composite z-score of 1.22.
